According to PubChem BioAssay (NCI):
The panel holds about 83,000 compounds, 20% with a hit somewhere; the sample as a whole holds those more often.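 Percent growth is the endpoint: 0 to 100 indicates growth inhibition (40 means 60% inhibition), 0 means no net growth, and negative values indicate cell death.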 Activity calls are given as the source filed them. The calls were made as follows: active = growth percent below 10; inactive = the rest.

Test system: NCI-H23 lung
Assay: NCI-60 one-dose screen, 48 h (100 = growth as untreated, 0 = no growth, -100 = all killed)
Details: 10 µM unless noted

Compound | growth
CCN(CC)CCCC(C)Nc1c2ccc(Cl)cc2nc2ccc(O)cc12 (centres undefined) | 46.2% (inactive)
Cc1ccc(-c2cc3c(cc2O)C2CCCCC2(N2CCOCC2)O3)cc1 (centres undefined) | 94.8% (inactive)
CNC(=O)NCC1OC(n2cnc3c(NC(=O)Nc4ccccc4)ncnc32)C(O[Si](C)(C)C(C)(C)C)C1CC(=O)N(C)OC (centres undefined) | 48.2% (inactive)
COc1cc(/C=C/C(=O)c2cccc(-n3cc(-c4ccccc4)[nH]c3=O)c2)ccc1O | 84.5% (inactive)
CC(=O)OC1CCC2(C)C(=CC3C4CCC(=O)C4(C)CCC32)C1 (centres undefined) | 102% (inactive)
O=C(Nc1ccccc1-c1nc2ccccc2c(=O)[nH]1)c1cc2ccccc2[nH]1 | 82.4% (inactive)
CC(=O)OC[C@H]1OC(Sc2sc(C(=O)c3ccc(Br)cc3)c(N)c2-c2nc3ccccc3s2)[C@H](OC(C)=O)[C@@H](OC(C)=O)[C@@H]1OC(C)=O (some centres undefined) | 23.8% (inactive)
O=C(COc1ccc(/C=C2\Oc3ccccc3C2=O)cc1)c1ccc(Cl)cc1 | 107% (inactive)
C=CC(=O)Nc1cccc(Oc2nccc(Nc3nnc(C4CC4)s3)n2)c1 | 97.1% (inactive)
O=C(NC(CSSCC(NC(=O)c1ccccc1)C(=O)O)C(=O)O)c1ccccc1 (centres undefined) | 101% (inactive)
CC(C)(C)c1ccc(/C=C/C(=O)Nc2ccc(O)cc2)cc1 | 80.9% (inactive)
CCOc1c(C#N)nnc2c(C#N)c(NC(=O)c3ccccc3)nn12 | 90.8% (inactive)
COc1ccc(N=C(c2ccccc2)C2C(=O)c3ccccc3C2=O)cc1 | 99.4% (inactive)
COc1ccc(-c2nc(SCCC(C)C)nc(N/N=C\c3ccccc3O)c2C#N)cc1 | 83.2% (inactive)
